# Inconclusive results are not listed. Calls of active or inactive are those of the source. The calls were made as follows, unless noted: active = hit-call score of the fitted dose curve at least 0.9, where 1 is the maximum; inactive = score below 0.9.
# Tests used:
# [1] = target: human RAR-related Orphan Receptor gamma (RORg), RORC (gene 6097) (UniProt P51449); assay: ATG_RORg_TRANS: Attagene TRANS-FACTORIAL HepG2 Assay for human RAR-related Orphan Receptor gamma (RORg) (AID 2283011; active = hit-call score of the fitted dose curve at least 0.9, where 1 is the maximum)
# Outline: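 Activity is scored as increase in GAL4-UAS reporter mRNA over DMSO, detected by fluorescent RT-PCR and capillary electrophoresis in HepG2 cells transiently expressing a RORg-Gal4 chimera, 24 h after dosing.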
# [2] = target: human Retinoid X Receptor beta (RXRb), RXRB (gene 6257) (UniProt P28702); assay: ATG_RXRb_TRANS: Attagene TRANS-FACTORIAL HepG2 Assay for human Retinoid X Receptor beta (RXRb) (AID 2283013; active = hit-call score of the fitted dose curve at least 0.9, where 1 is the maximum)
# Outline: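 HepG2 cells transiently transfected with multiplexed reporter units driven by GAL4-UAS and exogenous chimeric NR-Gal4 proteins; treated 24 h. Reporter mRNA measured by RT-PCR, 6-FAM labelling and capillary electrophoresis; gain-of-signal fitted versus DMSO baseline.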
# [3] = read-out: E-selectin (Homo sapiens) (UniProt P16581); assay: BSK_3C_Eselectin: BioMAP Diversity Plus: 3C Assay for Eselectin Biomarker Activity (AID 2283015); conditions: primary human endothelial cells (HUVEC); actives raise or lower the signal;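 as to outcome: cell surface E-selectin protein quantified by ELISA 24 h after dosing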
# Outline: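 Human vascular endothelium from umbilical vein is exposed to test chemicals for 24 h. E-selectin levels are read by ELISA and compared with DMSO controls.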
# [4] = read-out: Interleukin-1 alpha (IL1a), IL1A (gene 3552); assay: BSK_BE3C_IL1a: BioMAP Diversity Plus: BE3C Assay for Interleukin-1 alpha (IL1a) Biomarker Activity (AID 2283016); conditions: primary human bronchial epithelial cells; actives raise or lower the signal
# Outline: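 Human primary bronchial epithelial cells (BE3C system) were dosed with compound and IL-1a measured by ELISA 24 h later. Activity was fitted bidirectionally against DMSO baseline; cytotoxicity was tracked in parallel cultures by SRB total-protein staining.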
# [5] = read-out: Monocyte Chemoattractant Protein-1 (MCP1), CCL2 (gene 6347); assay: BSK_3C_MCP1: BioMAP Diversity Plus: 3C Assay for Monocyte Chemoattractant Protein-1 (MCP1) Biomarker Activity (AID 2283017); conditions: primary human endothelial cells (HUVEC); actives raise or lower the signal
# Outline: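 Endothelial cells from human umbilical vein are dosed with chemical, cultured 24 h, then assayed for MCP-1 by ELISA; both increases and decreases are modelled against DMSO controls.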
# [6] = read-out: Monocyte Chemoattractant Protein-1 (MCP1), CCL2 (gene 6347); assay: BSK_4H_MCP1: BioMAP Diversity Plus: 4H Assay for Monocyte Chemoattractant Protein-1 (MCP1) Biomarker Activity (AID 2283018); conditions: primary human endothelial cells (HUVEC); actives raise or lower the signal
# Outline: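 Human umbilical vein endothelial cells (4H system) dosed with chemical; MCP-1 measured by ELISA 24 h after dosing. Bidirectional curve fitting against DMSO negative control as baseline; parallel SRB total-protein staining tracks overt cytotoxicity.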
# [7] = read-out: Human Leukocyte Antigen - DR isotype (HLADR), HLA-DRA (gene 3122); assay: BSK_3C_HLADR: BioMAP Diversity Plus: 3C Assay for Human Leukocyte Antigen - DR isotype (HLADR) Biomarker Activity (AID 2283019); conditions: primary human endothelial cells (HUVEC); actives raise or lower the signal;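 also: ELISA of cell-surface HLA-DR on HUVEC 24 h after dosing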
# Outline: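 Endothelial cells from human umbilical vein are treated with test chemical; after 24 h, HLA-DR levels are measured by ELISA. Data are fitted in both directions using DMSO as the baseline.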
# [8] = read-out: Interleukin-8 (IL8), CXCL8 (gene 3576); assay: BSK_3C_IL8: BioMAP Diversity Plus: 3C Assay for Interleukin-8 (IL8) Biomarker Activity (AID 2283020); conditions: primary human endothelial cells (HUVEC); actives raise or lower the signal
# Outline: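 Primary human umbilical vein endothelial cells (3C system) were exposed to test chemical for 24 h, then IL-8 was quantified by ELISA. Responses were fitted bidirectionally against DMSO vehicle as baseline.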
# [9] = read-out: Monokine induced gamma interferon (MIG), CXCL9 (gene 4283); assay: BSK_3C_MIG: BioMAP Diversity Plus: 3C Assay for Monokine induced gamma interferon (MIG) Biomarker Activity (AID 2283021); conditions: primary human endothelial cells (HUVEC); actives raise or lower the signal
# Outline: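 Primary human umbilical vein endothelial cells in the 3C system were exposed to chemical for 24 h, after which MIG was quantified by ELISA. Activity was fitted bidirectionally against DMSO as negative control and baseline.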
# [10] = target: human Vitamin D Receptor (VDR), VDR (gene 7421) (UniProt P11473); assay: ATG_VDR_TRANS: Attagene TRANS-FACTORIAL HepG2 Assay for human Vitamin D Receptor (VDR) (AID 2283022; active = hit-call score of the fitted dose curve at least 0.9, where 1 is the maximum)
# Outline: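 Fluorescence of labelled reporter cDNA fragments, resolved by capillary electrophoresis, gives mRNA induction after 24 h treatment of HepG2 cells carrying transfected Gal4-fusion reporter units. Activity is fitted in the positive direction with DMSO as baseline.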
# [11] = BSK_3C_SRB: Viability Assessment in the BioMAP Diversity Plus: 3C Assay (AID 2283023); conditions: primary human endothelial cells (HUVEC);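 also: fitted both ways against DMSO so a hit may be signal rise or drop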
# Outline: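 Cells were dosed with chemical, cultured 24 h, fixed with 10% TCA, stained with 0.1% SRB and read at 560 nm. Human umbilical vein endothelium was used; DMSO served as negative control and baseline.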
# [12] = read-out: Matrix Metallopeptidase 1 (MMP1), MMP1 (gene 4312); assay: BSK_BE3C_MMP1: BioMAP Diversity Plus: BE3C Assay for Matrix Metallopeptidase 1 (MMP1) Biomarker Activity (AID 2283024); conditions: primary human bronchial epithelial cells; actives raise or lower the signal
# Outline: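 Primary human bronchial epithelial cells were dosed with test chemicals, and MMP1 levels were measured by ELISA 24 h later. Data were fitted bidirectionally against DMSO as the negative control and activity baseline.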
# [13] = BSK_3C_Vis: BioMAP Diversity Plus: 3C Assay for Morphology Visualization (AID 2283025); conditions: primary human endothelial cells (HUVEC);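 also: fitted both ways so gain or loss versus DMSO counts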
# Outline: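 Human umbilical vein endothelial cells in the 3C system were imaged by light microscopy 24 h after chemical dosing to record cell morphology. Activity was fitted bidirectionally against DMSO as negative control and baseline; the endpoint serves as a background control.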
# [14] = read-out: Pselectin, SELP (gene 6403); assay: BSK_4H_Pselectin: BioMAP Diversity Plus: 4H Assay for Pselectin Biomarker Activity (AID 2283026); conditions: primary human endothelial cells (HUVEC); actives raise or lower the signal
# Outline: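 Primary human umbilical vein endothelial cells were exposed to test chemical for 24 h, then cell-surface P-selectin was quantified by ELISA. Activity was fitted bidirectionally against DMSO as negative control and baseline.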
# [15] = BSK_4H_SRB: Viability Assessment in the BioMAP Diversity Plus: 4H Assay (AID 2283027); conditions: primary human endothelial cells (HUVEC);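 also: cells exposed to compound for 24 h before staining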;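 as to AC50: curves fitted both ways versus DMSO so AC50 may be loss or gain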
# Outline: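 Human umbilical vein endothelial cells, 24 h after chemical dosing; total protein measured by 0.1% sulforhodamine B staining after 10% TCA fixation, read at 560 nm. Bidirectional fitting against DMSO.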
# [16] = BSK_BE3C_SRB: Viability Assessment in the BioMAP Diversity Plus: BE3C Assay (AID 2283028); conditions: primary human bronchial epithelial cells
# Outline: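 Overt cytotoxicity was assessed as total protein in confluent human primary bronchial epithelial cultures 24 h after chemical addition, using 0.1% sulforhodamine B staining read at 560 nm.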
# [17] = read-out: Thrombomodulin, THBD (gene 7056); assay: BSK_3C_Thrombomodulin: BioMAP Diversity Plus: 3C Assay for Thrombomodulin Biomarker Activity (AID 2283029); conditions: primary human endothelial cells (HUVEC); actives raise or lower the signal
# Outline: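 Primary human umbilical vein endothelial cells (3C system) were exposed to chemical for 24 h, then thrombomodulin levels were measured by ELISA. Activity was fitted bidirectionally against the DMSO negative control as baseline.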
# [18] = target: human Thyroid Receptor alpha (THRa1), THRA (gene 7067) (UniProt P10827); assay: ATG_THRa1_TRANS: Attagene TRANS-FACTORIAL HepG2 Assay for human Thyroid Receptor alpha (THRa1) (AID 2283014; active = hit-call score of the fitted dose curve at least 0.9, where 1 is the maximum)
# Outline: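 First, HepG2 cells receive multiple GAL4-UAS reporter units and the chimeric receptor. They are then dosed for 24 h, after which RNA is reverse-transcribed, amplified, labelled, HpaI-cut and sized by capillary electrophoresis; gain relative to DMSO is scored.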
# [19] = target: Retinoic acid receptor RXR-alpha (Homo sapiens) (UniProt P19793); assay: ATG_RXRa_TRANS: Attagene TRANS-FACTORIAL HepG2 Assay for human Retinoid X Receptor alpha (RXRa) (AID 2283012; active = hit-call score of the fitted dose curve at least 0.9, where 1 is the maximum)
# Outline: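 HepG2 cells transiently transfected with multiplexed GAL4-UAS reporter units and chimeric NR-GAL4 fusions, dosed 24 h. Reporter mRNA measured by RT-PCR, FAM labelling, HpaI digestion and capillary electrophoresis; gain-of-signal fitted relative to DMSO baseline.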
# Chain of E-selectin (Homo sapiens) (P16581 whole entry, looked up): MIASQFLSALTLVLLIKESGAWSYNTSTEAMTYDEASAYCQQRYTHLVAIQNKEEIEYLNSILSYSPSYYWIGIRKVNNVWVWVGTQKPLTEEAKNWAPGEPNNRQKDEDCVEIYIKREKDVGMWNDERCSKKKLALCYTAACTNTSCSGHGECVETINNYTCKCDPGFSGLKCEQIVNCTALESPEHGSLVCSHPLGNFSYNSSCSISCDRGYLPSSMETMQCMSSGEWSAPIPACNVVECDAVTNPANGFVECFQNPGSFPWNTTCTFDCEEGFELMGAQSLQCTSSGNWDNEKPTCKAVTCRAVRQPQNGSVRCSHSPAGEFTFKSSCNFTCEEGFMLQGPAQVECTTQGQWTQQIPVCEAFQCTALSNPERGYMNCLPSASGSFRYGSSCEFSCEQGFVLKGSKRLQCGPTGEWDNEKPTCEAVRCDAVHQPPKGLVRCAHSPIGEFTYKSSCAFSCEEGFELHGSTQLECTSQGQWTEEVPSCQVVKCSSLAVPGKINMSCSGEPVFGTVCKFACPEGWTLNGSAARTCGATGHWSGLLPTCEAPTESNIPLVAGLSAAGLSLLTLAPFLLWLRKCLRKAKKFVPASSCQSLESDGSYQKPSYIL
# Chain of human Retinoid X Receptor beta (RXRb), RXRB (gene 6257) (P28702 whole entry, looked up, the tested form may be a part): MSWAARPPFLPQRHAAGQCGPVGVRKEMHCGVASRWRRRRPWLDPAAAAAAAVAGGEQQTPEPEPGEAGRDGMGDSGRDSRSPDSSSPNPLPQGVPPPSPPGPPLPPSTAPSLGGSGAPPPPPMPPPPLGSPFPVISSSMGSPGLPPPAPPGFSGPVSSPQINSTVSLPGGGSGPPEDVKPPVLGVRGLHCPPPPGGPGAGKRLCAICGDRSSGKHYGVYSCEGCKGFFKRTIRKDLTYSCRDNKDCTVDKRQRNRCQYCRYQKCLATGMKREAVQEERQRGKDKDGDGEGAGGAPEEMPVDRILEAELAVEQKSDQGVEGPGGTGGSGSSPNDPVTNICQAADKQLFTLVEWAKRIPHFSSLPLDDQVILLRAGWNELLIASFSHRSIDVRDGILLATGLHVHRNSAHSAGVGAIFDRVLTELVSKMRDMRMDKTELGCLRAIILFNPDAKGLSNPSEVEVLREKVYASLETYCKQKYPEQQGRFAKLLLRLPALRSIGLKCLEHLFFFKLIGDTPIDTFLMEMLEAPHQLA
# Chain of human RAR-related Orphan Receptor gamma (RORg), RORC (gene 6097) (P51449 whole entry, looked up, the tested form may be a part): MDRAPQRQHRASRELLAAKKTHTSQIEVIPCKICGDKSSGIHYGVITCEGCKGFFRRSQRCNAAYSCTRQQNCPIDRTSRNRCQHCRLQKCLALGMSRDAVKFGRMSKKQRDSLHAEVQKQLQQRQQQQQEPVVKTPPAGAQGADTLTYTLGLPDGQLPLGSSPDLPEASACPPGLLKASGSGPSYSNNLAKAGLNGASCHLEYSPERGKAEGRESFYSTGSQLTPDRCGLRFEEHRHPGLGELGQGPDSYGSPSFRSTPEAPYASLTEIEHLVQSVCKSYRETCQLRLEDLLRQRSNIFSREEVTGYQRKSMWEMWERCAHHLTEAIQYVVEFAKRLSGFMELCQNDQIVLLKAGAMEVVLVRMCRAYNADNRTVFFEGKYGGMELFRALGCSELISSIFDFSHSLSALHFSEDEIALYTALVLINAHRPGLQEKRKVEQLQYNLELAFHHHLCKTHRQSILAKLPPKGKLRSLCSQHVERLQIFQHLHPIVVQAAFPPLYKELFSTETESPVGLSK
# Chain of human Thyroid Receptor alpha (THRa1), THRA (gene 7067) (P10827 whole entry, looked up, the tested form may be a part): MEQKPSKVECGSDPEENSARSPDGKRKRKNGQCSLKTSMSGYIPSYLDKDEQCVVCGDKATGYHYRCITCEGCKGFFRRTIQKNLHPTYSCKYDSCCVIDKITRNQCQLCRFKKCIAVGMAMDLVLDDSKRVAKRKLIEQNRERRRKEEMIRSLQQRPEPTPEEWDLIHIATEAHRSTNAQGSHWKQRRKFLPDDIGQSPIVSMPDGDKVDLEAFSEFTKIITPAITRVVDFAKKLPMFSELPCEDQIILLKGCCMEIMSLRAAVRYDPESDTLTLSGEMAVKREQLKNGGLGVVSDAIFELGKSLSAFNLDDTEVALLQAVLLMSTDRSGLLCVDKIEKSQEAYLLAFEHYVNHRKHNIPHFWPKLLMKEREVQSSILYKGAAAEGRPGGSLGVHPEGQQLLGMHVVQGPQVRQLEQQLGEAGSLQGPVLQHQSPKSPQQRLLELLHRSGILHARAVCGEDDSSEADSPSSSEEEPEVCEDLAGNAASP
# Chain of human Vitamin D Receptor (VDR), VDR (gene 7421) (P11473 whole entry, looked up, the tested form may be a part): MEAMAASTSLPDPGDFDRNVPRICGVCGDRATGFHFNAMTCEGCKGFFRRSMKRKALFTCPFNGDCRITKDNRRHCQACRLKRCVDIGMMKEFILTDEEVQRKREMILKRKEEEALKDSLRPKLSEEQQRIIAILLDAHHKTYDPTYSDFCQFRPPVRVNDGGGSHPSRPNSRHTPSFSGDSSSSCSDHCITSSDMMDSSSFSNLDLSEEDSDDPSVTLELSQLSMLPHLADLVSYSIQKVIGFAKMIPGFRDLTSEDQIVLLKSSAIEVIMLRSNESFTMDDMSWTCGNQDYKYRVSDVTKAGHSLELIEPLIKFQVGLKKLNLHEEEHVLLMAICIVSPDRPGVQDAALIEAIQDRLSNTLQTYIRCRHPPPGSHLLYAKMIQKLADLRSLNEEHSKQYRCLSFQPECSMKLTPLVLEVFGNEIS
# Chain of Retinoic acid receptor RXR-alpha (Homo sapiens) (P19793 whole entry, looked up, the tested form may be a part): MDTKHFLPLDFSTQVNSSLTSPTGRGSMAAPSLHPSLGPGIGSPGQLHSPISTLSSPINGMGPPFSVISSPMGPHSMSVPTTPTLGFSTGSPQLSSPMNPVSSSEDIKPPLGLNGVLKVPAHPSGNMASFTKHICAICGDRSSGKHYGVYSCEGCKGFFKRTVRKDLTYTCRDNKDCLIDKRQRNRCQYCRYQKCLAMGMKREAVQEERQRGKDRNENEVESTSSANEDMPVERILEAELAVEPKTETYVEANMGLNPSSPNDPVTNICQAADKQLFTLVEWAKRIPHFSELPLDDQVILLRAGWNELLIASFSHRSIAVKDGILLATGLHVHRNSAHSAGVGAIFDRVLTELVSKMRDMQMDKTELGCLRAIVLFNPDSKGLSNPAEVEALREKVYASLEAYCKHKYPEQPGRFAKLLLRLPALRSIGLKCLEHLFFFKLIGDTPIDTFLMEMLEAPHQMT
smiles,measurement,setting,value
S=C1NCCN1,outcome,[1],inactive
same,outcome,[2],inactive
same,outcome,[3],inactive
same,outcome,[4],inactive
same,outcome,[5],inactive
same,outcome,[6],inactive
same,outcome,[7],inactive
same,outcome,[8],inactive
same,outcome,[9],inactive
same,outcome,[10],inactive
same,outcome,[11],inactive
same,outcome,[12],inactive
same,AC50,[13],39 µM (active)
same,outcome,[14],inactive
same,outcome,[15],inactive
same,outcome,[16],inactive
same,outcome,[17],inactive
C=C(C)[C@H]1Cc2c(ccc3c2O[C@@H]2COc4cc(OC)c(OC)cc4[C@@H]2C3=O)O1,outcome,[1],inactive
same,outcome,[2],inactive
same,AC50,[18],0.24 µM (active)
same,AC50,[3],20 µM (active)
same,outcome,[4],inactive
same,AC50,[5],34.8 µM (active)
same,AC50,[6],29.3 µM (active)
same,AC50,[8],20 µM (active)
same,outcome,[9],inactive
same,AC50,[11],12.9 µM (active)
same,outcome,[12],inactive
same,AC50,[13],0.468 µM (active)
same,AC50,[14],10.3 µM (active)
same,AC50,[15],3.9 µM (active)
same,outcome,[16],inactive
same,outcome,[17],inactive
CON=C(C(=O)OC)c1ccccc1CON=C(C)c1cccc(C(F)(F)F)c1,outcome,[19],inactive
same,outcome,[2],inactive
same,outcome,[18],inactive
same,AC50,[3],2.35 µM (active)
same,outcome,[4],inactive
same,AC50,[5],3.3 µM (active)
same,AC50,[6],2.81 µM (active)
same,AC50,[8],1.76 µM (active)
same,outcome,[9],inactive
same,AC50,[11],10.4 µM (active)
same,outcome,[12],inactive
same,outcome,[13],inactive
same,outcome,[14],inactive
same,AC50,[15],5.67 µM (active)
same,outcome,[16],inactive
same,AC50,[17],3.92 µM (active)
